This is an account of results in PubChem BioAssay (NCI).

Each structure is given as a SMILES string. This is part of a sample that, as a whole, favours compounds with a hit. Of some 83,000 tested, about 20% had one in any assay.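 Single-dose data. Exposure time 48 hours. Values below 10 considered active.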 Unmarked numbers belong to inactive results. Activity calls are given as the source filed them.

Test systems include NCI-H23 lung; NCI-H226 lung; NCI-H322M lung; HOP-62 NSCLC; NCI-H460 lung; HOP-92 NSCLC; NCI-H522 lung; A549/ATCC NSCLC; 786-0 renal; COLO 205 colon; DU-145 prostate; K-562 leukemia; MALME-3M melanoma; MDA-MB-231 breast; RXF 393 renal; SF-268 CNS; SF-295 CNS; SF-539 CNS; UACC-257 melanoma; M14 melanoma.
Experiment in all cases: NCI-60 one-dose screen, 48 h (100 = growth as untreated, 0 = no growth, -100 = all killed)
What all share (conditions): 10 µM

Regarding `COc1ccc2oc(=O)cc(C(c3ccc[nH]3)c3ccc[nH]3)c2c1`, the growth was 26% in the assay on NCI-H23 lung; 7.92% (active) in the assay with NCI-H226 lung; 27.7% with NCI-H322M lung; 4.73% (active) in the assay on HOP-62 NSCLC; 4.57% (active) in the assay with NCI-H460 lung; 32.6% in the assay with HOP-92 NSCLC. The growth in the assay with NCI-H522 lung was -23.1% (active); in the assay with A549/ATCC NSCLC, -7.88% (active); in the assay with 786-0 renal, 17.2%; in the assay with COLO 205 colon, -71.5% (active); with DU-145 prostate it was 13.3%; in the assay with K-562 leukemia, 4.44% (active). Further, the growth in the assay on MALME-3M melanoma was 49.6%; in the assay on MDA-MB-231 breast, 13.2%; with RXF 393 renal, -31.3% (active); in the assay on SF-268 CNS, 18.7%; with SF-295 CNS, 6.39% (active); in the assay on SF-539 CNS, 1.28% (active). Besides, the growth was 32.5% with UACC-257 melanoma and 8.91% (active) in the assay with M14 melanoma.

As for `CCCCCCCCCCSC(=N)N` (tested in a mixture with another compound), the growth in the assay on NCI-H23 lung is 80%; with NCI-H226 lung, 94.2%; in the assay with NCI-H322M lung, 105%; in the assay with HOP-62 NSCLC, 77.3%; with NCI-H460 lung, 52.5%; with HOP-92 NSCLC, 41.8%. The growth in the assay with NCI-H522 lung was 53.7%; with A549/ATCC NSCLC it was 75.3%; in the assay on 786-0 renal, 52.4%; in the assay with COLO 205 colon, -59.2% (active); in the assay on DU-145 prostate it was 79.6%; with K-562 leukemia it was 9.73% (active). The growth in the assay with MALME-3M melanoma is 82.7%; in the assay with MDA-MB-231 breast it was 7.07% (active); in the assay with RXF 393 renal, 64.5%; in the assay on SF-268 CNS, 79.1%; with SF-295 CNS, 94.4%; with SF-539 CNS it was 83.4%. In addition, the growth in the assay with UACC-257 melanoma was 99.5%; with M14 melanoma, 65.5%.

Take `COc1nc2c(c(=O)[nH]1)C(c1ccc(Oc3ccnc4cc(Cl)ccc34)c(OC)c1)C=C(c1cc(OC)c(OC)c(OC)c1)N2` (stereo not given): the growth was 95.3% in the assay with NCI-H23 lung; 96.6% in the assay with NCI-H226 lung; 95.2% with NCI-H322M lung; 116% in the assay on HOP-62 NSCLC; 102% in the assay with NCI-H460 lung; 82.1% in the assay on HOP-92 NSCLC. The growth with NCI-H522 lung is 93.3%; in the assay with A549/ATCC NSCLC, 101%; in the assay on 786-0 renal it was 95%; in the assay with COLO 205 colon, 102%; in the assay with DU-145 prostate it was 95.1%; with K-562 leukemia it was 87.8%. For the same molecule, the growth with MALME-3M melanoma was 109%; in the assay with MDA-MB-231 breast, 80.8%; in the assay on RXF 393 renal it was 106%; in the assay with SF-268 CNS it was 103%; in the assay on SF-295 CNS it was 99.1%; in the assay with SF-539 CNS, 108%. The growth in the assay with UACC-257 melanoma was 92.2%; with M14 melanoma, 98.8%.

Turning to `CCOc1ccc2c(c1)CC[C@@H]1[C@@H]2CC[C@]2(C)[C@@H](O)[C@@H](O)C[C@@H]12`, the growth in the assay on NCI-H23 lung was 106%; in the assay on NCI-H226 lung, 85.7%; with NCI-H322M lung it was 91.4%; in the assay with HOP-62 NSCLC, 114%; with NCI-H460 lung it was 100%; in the assay on HOP-92 NSCLC, 122%. In addition, the growth in the assay on NCI-H522 lung was 119%; with A549/ATCC NSCLC, 80.3%; in the assay on 786-0 renal it was 101%; in the assay on COLO 205 colon, 112%; in the assay with DU-145 prostate, 108%; in the assay with K-562 leukemia it was 91.8%. Further, the growth in the assay with MALME-3M melanoma is 91.4%; with MDA-MB-231 breast, 109%; with RXF 393 renal it was 95.9%; in the assay on SF-268 CNS it was 103%; with SF-295 CNS, 100%; in the assay on SF-539 CNS it was 103%. The growth in the assay with UACC-257 melanoma was 95.4%; in the assay with M14 melanoma it was 108%.

For the molecule `Cc1ccccc1[P+](Cc1ccccc1)(c1ccccc1)c1ccccc1`, the growth is 9.83% (active) in the assay on NCI-H23 lung; 39.5% in the assay on NCI-H226 lung; 42.3% with NCI-H322M lung; 32.3% in the assay with HOP-62 NSCLC; 17.5% with NCI-H460 lung; -21.8% (active) in the assay on HOP-92 NSCLC. Besides, the growth was -15.8% (active) with NCI-H522 lung; 19.7% in the assay on A549/ATCC NSCLC; 43.7% with 786-0 renal; -56% (active) in the assay with COLO 205 colon; 41% in the assay on DU-145 prostate; 7.69% (active) in the assay with K-562 leukemia. In addition, the growth in the assay on MALME-3M melanoma was -1.44% (active); in the assay with MDA-MB-231 breast it was 40.7%; in the assay with RXF 393 renal, 64.6%; with SF-268 CNS it was 33.9%; with SF-295 CNS, 11%; in the assay on SF-539 CNS it was 35.4%. The growth in the assay on UACC-257 melanoma was -26.7% (active); in the assay on M14 melanoma, 15.1%.

For the molecule `COc1ccc(-c2nnc(SC/C(=N\O)c3ccccc3)o2)cc1`, the growth was 89.3% in the assay on NCI-H23 lung; 95.5% with NCI-H226 lung; 113% in the assay on NCI-H322M lung; 97.7% in the assay with HOP-62 NSCLC; 98.8% with NCI-H460 lung; 98.4% with HOP-92 NSCLC. For the same molecule, the growth in the assay with NCI-H522 lung was 71.4%; with A549/ATCC NSCLC it was 107%; in the assay with 786-0 renal it was 97.2%; in the assay with COLO 205 colon, 110%; with DU-145 prostate, 100%; with K-562 leukemia, 94.2%. Also, the growth is 109% in the assay on MALME-3M melanoma; 92.3% in the assay on MDA-MB-231 breast; 120% with RXF 393 renal; 95.8% in the assay with SF-268 CNS; 101% in the assay with SF-295 CNS; 92.7% in the assay with SF-539 CNS. For the same molecule, the growth with UACC-257 melanoma was 121%; with M14 melanoma, 104%.

As to `CCn1nc(-c2ccc(C(=O)OC)cc2)nc2c(=O)n(C)c(=O)nc1-2`, the growth was 104% with NCI-H23 lung; 33.5% in the assay on NCI-H226 lung; 45.4% in the assay with NCI-H322M lung; -1.34% (active) in the assay with HOP-62 NSCLC; 47.8% with NCI-H460 lung; -13.1% (active) in the assay on HOP-92 NSCLC. Moreover, the growth in the assay on NCI-H522 lung was 77%; in the assay with A549/ATCC NSCLC, 35.8%; in the assay on 786-0 renal, -18.7% (active); in the assay with COLO 205 colon, 87.2%; in the assay on DU-145 prostate it was 77.6%; in the assay with K-562 leukemia, 80.9%. In addition, the growth in the assay on MALME-3M melanoma is 29.1%; in the assay on MDA-MB-231 breast, 15.8%; in the assay with RXF 393 renal it was 13.9%; in the assay with SF-268 CNS, 60.7%; with SF-295 CNS, 36.8%; in the assay with SF-539 CNS, 2.03% (active). Moreover, the growth was 105% in the assay with UACC-257 melanoma and 78.3% in the assay on M14 melanoma.

In the case of `CCN(CC)CCn1c(=N)n(CC(O)c2ccc(Cl)c(Cl)c2)c2ccccc21` (stereo not given), the growth was 91.2% in the assay with NCI-H23 lung; 92.2% with NCI-H226 lung; 99.5% in the assay on NCI-H322M lung; 85.3% in the assay on HOP-62 NSCLC; 104% in the assay on NCI-H460 lung; 58.1% with HOP-92 NSCLC. Also, the growth in the assay on NCI-H522 lung is 45%; in the assay on A549/ATCC NSCLC, 89.6%; with 786-0 renal it was 79.9%; in the assay with COLO 205 colon, 18.5%; in the assay with DU-145 prostate it was 97%; in the assay with K-562 leukemia, -0.392% (active). Further, the growth in the assay on MALME-3M melanoma is -35.6% (active); with MDA-MB-231 breast it was 45.1%; in the assay with RXF 393 renal, 76.3%; in the assay with SF-268 CNS, 87.2%; in the assay with SF-295 CNS, 103%; in the assay with SF-539 CNS, 42.4%. Further, the figures for the growth in the assay on UACC-257 melanoma and with M14 melanoma were -59.8% (active) and -58.6% (active), respectively.
